Measurements from PubChem BioAssay.
The source made the active and inactive calls. Cut-off read from the data, not from the text of the source, unless noted: active = parasite load remaining mostly below about 12% (no sharp cut-off); inactive = mostly above about 10%.

Assays:
[1] = compounds altering viability of human ES cells (AID 493140; call rule not given here;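 note: cells exposed to compounds for four days before counting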); conditions: human embryonic stem cell survival screen; stronger effect = higher value
[2] = P. berghei load reduction in hepatocytes – cell-based, HepG2, luciferase luminescence, HepG2 viability, primary screen (AID 624349);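 note: 100% = mean of DMSO negative control wells on the same plate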; conditions: P. berghei liver stage in HepG2, luciferase luminescence, concentration not given here; parasite load remaining: stronger effect = lower value; viability: measured here: HepG2 viability without parasites

SMILES: CC[C@H]1CN2CCc3cc(OC)c(OC)cc3[C@@H]2C[C@@H]1CC1NCCc2cc(OC)c(OC)cc21 (some centres undefined)
- survival [1]: 0.25 (inactive)
- parasite load remaining [2]: 2.62% (inactive)
- viability [2]: 61.4%

SMILES: O=C1Nc2ccccc2/C1=C\c1c(Cl)[nH]c2ccccc12
- parasite load remaining [2]: 35% (inactive)
- viability [2]: 118%

SMILES: COC(=O)C1=CO[C@@H](C)[C@@H]2CN3CCc4c([nH]c5ccccc45)C3C[C@H]12 (some centres undefined)
- survival [1]: 5.92 (inactive)
- parasite load remaining [2]: 62.4% (inactive)
- viability [2]: 77.2%

SMILES: Nc1nc2ncc(CNc3ccc(C(=O)N[C@H](CCC(=O)O)C(=O)O)cc3)nc2c(=O)[nH]1
- survival [1]: 11.4 (inactive)
- parasite load remaining [2]: 51.4% (inactive)
- viability [2]: 76.8%

SMILES: CC(=O)O[C@H]1C(=O)[C@@]2(C)[C@H](O)C[C@@H]3OC[C@]3(OC(C)=O)[C@@H]2[C@@H](OC(=O)c2ccccc2)[C@@]2(O)C[C@@H](OC(=O)[C@@H](O)[C@H](NC(=O)c3ccccc3)c3ccccc3)C(C)=C1C2(C)C
- survival [1]: 5 (inactive)
- parasite load remaining [2]: 172% (inactive)
- viability [2]: 89.6%

SMILES: O=C(N[C@H](CO)[C@@H](O)c1ccc([N+](=O)[O-])cc1)C(Cl)Cl
- survival [1]: 26.4 (inactive)
- parasite load remaining [2]: 100% (inactive)
- viability [2]: 91.7%

SMILES: C=CC1=C(C(=O)O)N2C(=O)[C@@H](NC(=O)/C(=N/OCC(=O)O)c3csc(N)n3)[C@H]2SC1 (stereo in doubt)
- survival [1]: 5.58 (inactive)
- parasite load remaining [2]: 92.8% (inactive)
- viability [2]: 73.2%

SMILES: O=Nc1c(-c2c(O)[nH]c3ccc(I)cc23)[nH]c2ccccc12
- parasite load remaining [2]: 33.7% (inactive)
- viability [2]: 156%

SMILES: CCOC(=O)[C@@H](CCc1ccccc1)NC(C)C(=O)N1CCC[C@@H]1C(=O)O (some centres undefined)
- survival [1]: 25.8 (inactive)
- parasite load remaining [2]: 94.8% (inactive)
- viability [2]: 91.7%

SMILES: Cc1cc2ncc(-c3ccccc3)nc2cc1C
- survival [1]: 100 (inactive)
- parasite load remaining [2]: 40.3% (inactive)
- viability [2]: 74.4%

SMILES: NCC1OC(COC[C@@H]2C(O)[C@H](OC3C(O)C(N)CC(N)C3OC3OC(CN)C(O)C(O)C3N)O[C@@H]2CO)C(N)C(O)C1O (some centres undefined)
- survival [1]: 12.3 (inactive)
- parasite load remaining [2]: 91.3% (inactive)
- viability [2]: 89.7%

SMILES: C[C@]12CCC(=O)C[C@H]1CC(=O)[C@@H]1[C@@H]2CC(=O)[C@]2(C)CCC[C@@H]12 (tested in a mixture with another compound)
- survival [1]: 19.5 (inactive)
- parasite load remaining [2]: 107% (inactive)
- viability [2]: 86.8%

SMILES: Cn1c(O)c(-c2[nH]c3ccccc3c2N=O)c2ccc(Br)cc21
- parasite load remaining [2]: 27.7% (inactive)
- viability [2]: 171%

SMILES: Nc1c2ccccc2nc2c(O)cccc12
- survival [1]: 5.5 (inactive)
- parasite load remaining [2]: 80.8% (inactive)
- viability [2]: 77.4%

SMILES: CC(=O)NC1[C@@H](O)OC(CO)[C@@H](O)[C@H]1O[C@H](C)C(=O)O (some centres undefined)
- survival [1]: 11.5 (inactive)
- parasite load remaining [2]: 82.1% (inactive)
- viability [2]: 76.2%

SMILES: C=C1CC[C@@H](O)C/C1=C/C=C1\CCC[C@]2(C)[C@@H]([C@H](C)/C=C/[C@@H](C)C(C)C)CC[C@@H]12
- survival [1]: 8.25 (inactive)
- parasite load remaining [2]: 66.4% (inactive)
- viability [2]: 88.3%

SMILES: O=C1Nc2ccc(Cl)cc2/C1=C/c1cc(Cl)c(O)c(Cl)c1
- parasite load remaining [2]: 28.5% (inactive)
- viability [2]: 82.4%

SMILES: O=C1NC(=NCc2cccs2)S/C1=C\c1ccc2ncccc2c1
- parasite load remaining [2]: 27.7% (inactive)
- viability [2]: 96.3%

SMILES: O=C1O[C@H](C(O)CO)[C@H](O)C1O (some centres undefined)
- survival [1]: 4.42 (inactive)
- parasite load remaining [2]: 68.2% (inactive)
- viability [2]: 76.1%

SMILES: CN1[C@@H]2CC[C@H]1CC(OC(=O)[C@@H](CO)c1ccccc1)C2 (some centres undefined)
- survival [1]: 13.1 (inactive)
- parasite load remaining [2]: 111% (inactive)
- viability [2]: 89%

SMILES: CC1Cc2ccccc2N1NC(=O)c1ccc(Cl)c(S(N)=O)c1 (centres undefined)
- survival [1]: 17.1 (inactive)
- parasite load remaining [2]: 50.9% (inactive)
- viability [2]: 94.8%

SMILES: COc1cc(OC)c2c(c1Cl)O[C@]1(C2=O)C(OC)CC(=O)C[C@H]1C (some centres undefined)
- survival [1]: 13.2 (inactive)
- parasite load remaining [2]: 83.9% (inactive)
- viability [2]: 93.9%

SMILES: CCOC(=O)Oc1c(OC)cc(C(=O)OC2CC3CN4CCc5c([nH]c6cc(OC)ccc56)C4CC3C(C(=O)OC)C2OC)cc1OC (centres undefined)
- survival [1]: 6.25 (inactive)
- parasite load remaining [2]: 55.8% (inactive)
- viability [2]: 77.6%

SMILES: CC(C)(O/N=C(/C(=O)N[C@@H]1C(=O)N2C(C(=O)[O-])=C(C[n+]3ccccc3)CS[C@H]12)c1csc(N)n1)C(=O)O
- survival [1]: 5.92 (inactive)
- parasite load remaining [2]: 88.2% (inactive)
- viability [2]: 82.6%

SMILES: C[C@H]1[C@H](C)CC[C@]2(C(=O)O)CC[C@]3(C)C(=CCC4[C@@]5(C)CC[C@H](O)C(C)(C)[C@@H]5CC[C@]43C)[C@H]12 (some centres undefined)
- survival [1]: 11.2 (inactive)
- parasite load remaining [2]: 107% (inactive)
- viability [2]: 92.7%

SMILES: O=C1Nc2ccc(Br)cc2/C1=C/c1cc2c([nH]1)CCCC2
- parasite load remaining [2]: 44.1% (inactive)
- viability [2]: 66.2%

SMILES: Cn1cc(/C=C2\C(=O)Nc3ccc(S(N)(=O)=O)cc32)c2ccccc21
- parasite load remaining [2]: 59.7% (inactive)
- viability [2]: 106%

SMILES: O=c1c(-c2ccc(F)cc2)c(-c2ccncc2)[nH]n1-c1ccc(Cl)cc1
- parasite load remaining [2]: 36.4% (inactive)
- viability [2]: 68.5%

SMILES: O=C1NC(=O)c2c1c1c3ccccc3[nH]c1c1[nH]c3cc(Br)ccc3c21
- parasite load remaining [2]: 60.6% (inactive)
- viability [2]: 160%

SMILES: CC(=O)NC1SCCC1=O (centres undefined)
- parasite load remaining [2]: 139% (inactive)
- viability [2]: 87.1%

SMILES: CC[n+]1c(/C=C/N(C)c2ccccc2)n(-c2ccccc2)c2ccc(-c3nc4ccccc4s3)cc21
- parasite load remaining [2]: 33.2% (inactive)
- viability [2]: 152%

SMILES: O=c1c(O)c(-c2ccc(O)c(O)c2)oc2cc(O)c(O)c(O)c12
- parasite load remaining [2]: 32.1% (inactive)
- viability [2]: 88.8%
